D3 antag = blocks the human D3 dopamine receptor; P35462; D3R cells, DiscoveRx beta-arrestin luminescence, antagonist mode; hits give low values; max response, negative = inhibition, %; 360,000 compounds, 2.5% hits; AID 652054; in the data active = max response below about -50%; inconclusive = no clear call, values can overlap the other calls
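Cells plated overnight at 1500 cells/well, then exposed to library compounds with dopamine controls for 90 minutes at 37 degrees C. DiscoveRx reagent added for 30–60 minutes at room temperature; luminescence read, quantitative HTS format.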
D1 ag = agonists of human D1 dopamine receptor. 360,000 compounds, 1% hits. HEK293 T-REx D1 cells, calcium flux, agonist mode. activation, % at 2 µM. P21728; in the data active = activation above about 30%
Target sequence (P21728 whole entry, looked up): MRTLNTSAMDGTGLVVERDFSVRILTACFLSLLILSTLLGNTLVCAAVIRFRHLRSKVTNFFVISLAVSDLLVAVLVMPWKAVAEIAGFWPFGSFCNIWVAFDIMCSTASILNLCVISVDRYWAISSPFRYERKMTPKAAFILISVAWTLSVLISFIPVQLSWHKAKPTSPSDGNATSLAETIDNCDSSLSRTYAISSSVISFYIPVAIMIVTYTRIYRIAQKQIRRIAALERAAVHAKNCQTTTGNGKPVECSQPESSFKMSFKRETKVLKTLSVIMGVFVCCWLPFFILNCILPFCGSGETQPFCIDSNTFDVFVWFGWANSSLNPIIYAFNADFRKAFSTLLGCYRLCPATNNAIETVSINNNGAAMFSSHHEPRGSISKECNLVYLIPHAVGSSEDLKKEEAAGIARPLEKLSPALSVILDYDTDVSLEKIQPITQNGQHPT
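Agonism was scored from calcium flux recorded over 180 s (1 read/s) after pintool compound addition, following a 10-cycle baseline. Cells were inducible force-coupled HEK293 TREx D1, plated overnight at 30 C and loaded with no-wash calcium dye.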
D3 ag = D3 dopamine receptor (human) agonism; P35462; D3R DiscoveRx beta-arrestin cells, luminescence, 90 min; max activation, %; 410,000 compounds, 0.58% hits; AID 652048; in the data active = max activation above about 30%
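Agonist mode: compounds and dopamine controls were applied to plated cells for 90 min at 37 degrees C after an overnight attachment at 1500 cells/well. Luminescent read-out followed 30 - 60 minutes at room temperature with DiscoveRx detection reagent.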
D1 PAM = human D1 dopamine receptor positive modulation; potentiation, % at 10 µM; P21728; AID 504651; HEK293 TREx D1 cells, calcium flux, dopamine EC20 potentiation; 360,000 compounds, 0.036% hits; in the data active = potentiation above about 30%
D1 antagonist = blocks dopamine activation of the human D1 receptor; HEK293 TREx D1 cells, calcium flux, dopamine EC80; hits give low values; P21728; 360,000 compounds, 3.2% hits; activity change, negative = inhibition, % at 10 µM; in the data active = activity change below about -30%
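HEK293 T-REx cells expressing inducible, force-coupled D1 receptor; no-wash Ca dye, 30–90 min RT. Cmpd → 180 s read at 1 Hz → EC80 DA → 180 s read.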
Hits are given with their value. Most compounds without a hit are left out; they make up all but 6% or so of the library.

How did O=C(Nc1ccc(Cl)cc1)OC1CN2CCC1CC2 (configuration not stated) do in these assays?
D3 antag: inactive; D1 ag: 30; D3 ag: inactive; D1 PAM: inactive; D1 antagonist: inactive

Results for COC1CCC(OC2CC(C3(C)CCC4(CC(O)C(C)C(C(C)/C=C(\C)C(=O)C(C)CC(C)C(=O)O)O4)O3)OC3(OC(C4OC(O)(CO)C(C)CC4C)CC3C)C2C)OC1C (configuration not stated) ?
D3 antag: inactive; D3 ag: 71

What do the screens show for `C[C@H](N)[C@H](O)c1ccc(O)c(O)c1`?
D3 ag: inactive

How did COc1ccc(CNCCc2ccc(Cl)cc2)c(OC)c1OC do in these assays?
D3 antag: inactive; D1 ag: inactive; D3 ag: inactive; D1 PAM: inactive; D1 antagonist: -69.8

Results for OC(O)C(Cl)(Cl)Cl ?
D3 ag: inactive

How did COc1ccc(N2C(=O)NC(=O)/C(=C\c3ccccc3[N+](=O)[O-])C2=O)cc1 do in these assays?
D3 antag: inactive; D1 ag: inactive; D3 ag: inactive; D1 PAM: inactive; D1 antagonist: inactive

Results for O=c1n(Cl)c(=O)n(Cl)c(=O)n1Cl ?
D3 ag: inactive

What do the screens show for `COc1cccc(C(=O)CCN[C@@H](C)[C@H](O)c2ccccc2)c1`?
D3 ag: inactive

How did CCN1CCN(Cc2ccccc2C)CC1 do in these assays?
D3 antag: -65.7; D1 ag: inactive; D3 ag: inactive; D1 PAM: inactive; D1 antagonist: inactive

Results for CCN(CC)C(=O)c1ccc(NC(=O)c2cc(S(=O)(=O)N3CCCCCC3)ccc2OC)cc1 ?
D3 antag: inactive; D1 ag: inactive; D3 ag: inactive; D1 PAM: inactive; D1 antagonist: inactive

What do the screens show for `CC/C(=C\C=C\[C@@H]1C=C[C@@H]2CCC[C@H]2[C@@H]1C(=O)c1ccc[nH]1)[C@@H]1O[C@@H]([C@@H](C)C(=O)O)CC[C@@H]1C`?
D3 antag: inactive; D1 ag: inactive; D3 ag: inactive; D1 PAM: inactive; D1 antagonist: -59.7

Results for CC1(C)COC(Nc2cccc(Cl)c2)=N1 ?
D3 antag: -55; D1 ag: inactive; D3 ag: inactive; D1 PAM: inactive; D1 antagonist: inactive

How did CC(CN1CCOCC1)C(C#N)(c1ccccc1)c1ccccc1 (configuration not stated) do in these assays?
D3 antag: inactive; D3 ag: inactive

How did Cc1ccc(-n2c(/C=C/c3ccc(Br)s3)nc3ccccc3c2=O)cc1C do in these assays?
D1 ag: inactive; D3 ag: inactive; D1 PAM: inactive; D1 antagonist: inactive

What do the screens show for `CN1C(=O)C(=Cc2sc(=O)n(-c3ccccc3)c2N2CCCCC2)C(=O)N(C)C1=O`?
D3 antag: inactive; D1 ag: 67; D3 ag: inactive; D1 PAM: inactive; D1 antagonist: inactive

How did N#Cc1cc2c(nc1SCC(=O)Nc1ccc(F)c(Cl)c1)C1CCN2CC1 do in these assays?
D1 ag: inactive; D3 ag: inactive; D1 PAM: inactive; D1 antagonist: inactive

Results for CN(c1ccc(O)cc1)c1ccc([N+](=O)[O-])c2nonc12 ?
D3 antag: inconclusive; D3 ag: inactive

Results for Clc1ccc(CNC2CN3CCC2CC3)cc1 (configuration not stated) ?
D3 antag: inactive; D1 ag: inactive; D3 ag: inactive; D1 PAM: inactive; D1 antagonist: -75

What do the screens show for `CCN1CCN(c2cc(N3CCCC3)c(F)cc2[N+](=O)[O-])CC1`?
D3 antag: -69.2; D1 ag: inactive; D3 ag: inactive; D1 PAM: inactive; D1 antagonist: inactive

Results for c1ccc2c(CN3CCOCC3)c[nH]c2c1 ?
D3 antag: inactive; D1 ag: inactive; D3 ag: inactive; D1 PAM: inactive; D1 antagonist: inactive

What do the screens show for `C[C@H]1CC[C@]2(NC1)O[C@H]1C[C@H]3[C@@H]4CC[C@H]5C[C@@H](O[C@@H]6O[C@H](CO)[C@H](O[C@@H]7O[C@H](CO)[C@@H](O)[C@H](O[C@@H]8OC[C@@H](O)[C@H](O)[C@H]8O)[C@H]7O[C@@H]7O[C@H](CO)[C@@H](O)[C@H](O)[C@H]7O)[C@H](O)[C@H]6O)CC[C@]5(C)[C@H]4CC[C@]3(C)[C@H]1[C@@H]2C`?
D3 ag: inactive

Results for COC(=O)C1=C(c2ccccc2OCc2ccccc2)C[C@@H]2CC[C@H]1N2C(=O)NCCc1ccc(F)cc1 ?
D3 antag: inactive; D1 ag: inactive; D3 ag: inactive; D1 PAM: inactive; D1 antagonist: -38.9

What do the screens show for `O=C1NC(=O)N(Cc2ccccc2)C(=O)/C1=C\c1ccco1`?
D3 antag: inactive; D1 ag: inactive; D3 ag: inactive; D1 PAM: inactive; D1 antagonist: -32.0

How did CNC(C)CC1CCCCC1 (configuration not stated) do in these assays?
D3 ag: inactive

Results for CCOC(=O)c1cc2cc(OC)ccc2n1C1CCN(Cc2ccccc2)CC1 ?
D3 antag: -88.9; D3 ag: inactive

What do the screens show for `CNc1ccc(C(=O)CC(O)CCC(C)C2OC(=O)CC(O)CC(=O)CC(O)CC(O)CC(O)CC(O)CC3(O)CC(O)C(C(=O)OC)C(CC(O[C@@H]4O[C@H](C)[C@@H](O)[C@H](N)[C@@H]4O)/C=C/C=C/C=C/C=C/C=C/C=C/C=C/C2C)O3)cc1` (some centres not stated)?
D3 ag: inactive

How did CC(=O)O/C(=C1\CC2C3CC=C4CC(OC(C)=O)CCC4(C)C3CCC2(C)C1=O)C(F)(F)F (configuration not stated) do in these assays?
D3 antag: -70; D3 ag: inactive

How did CC(C(=O)c1ccc2ccccc2c1)N1CCCCC1 (configuration not stated) do in these assays?
D3 antag: inactive; D1 ag: inactive; D3 ag: inactive; D1 PAM: inactive; D1 antagonist: inactive

What do the screens show for `c1cncc(CNC2=NCCCCC2)c1`?
D3 antag: inactive; D1 ag: inactive; D3 ag: inactive; D1 PAM: inactive; D1 antagonist: -46.6

Results for COc1ccccc1-c1nn2c(=O)cc(CN3CCN(C(=O)COc4ccccc4Cl)CC3)nc2s1 ?
D1 ag: inactive; D3 ag: inactive; D1 PAM: inactive; D1 antagonist: inactive

What do the screens show for `CC(=O)OCC1=C(C(=O)O)N2C(=O)[C@@H](N)[C@H]2SC1`?
D3 ag: inactive

How did Fc1ccc(C(OCCN2CCCC2)c2ccc(Br)cc2)cc1 (configuration not stated) do in these assays?
D3 antag: -73.3; D1 ag: inactive; D3 ag: inactive; D1 PAM: inactive; D1 antagonist: inactive

How did N#CC(C#N)=Cc1ccc(O)c(O)c1 do in these assays?
D3 antag: inactive; D1 ag: inactive; D3 ag: inactive; D1 PAM: inactive; D1 antagonist: inactive

Results for COC(=O)C1=C(c2ccc(OCc3ccccc3)cc2)C[C@@H]2CC[C@H]1N2C(=O)NCCCc1ccccc1 ?
D3 antag: -50.8; D1 ag: inactive; D3 ag: inactive; D1 PAM: inactive; D1 antagonist: inactive

What do the screens show for `CCSc1nnc(NC(=O)c2cccn(Cc3ccc(Cl)cc3)c2=O)s1`?
D1 ag: inactive; D3 ag: inactive; D1 PAM: inactive; D1 antagonist: -35
